# Compound activity from PubChem.
# Tau fluor cs: counter-screen for tau fibril formation inhibitors; 280,000 compounds, 0.93% hits; tau K18 P301L Alexa594 fluorescence, heparin fibrillization; Potency, µM (doses to about 57.7 µM), for inactives: at the top dose activity change, negative = decrease; also: nearly all actives have a fitted effect of over 55% in size
#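 Human tau K18 P301L (15 uM unlabeled, 0.24 uM Alexa 594-labeled) in 100 mM sodium acetate pH 7 with 20 uM heparin, 6 hr at 37 C. ThT 30 uM added, 1 hr ambient; Alexa 594 FP and total fluorescence read at 555/632 nm.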
# TexasRed fluor: counter-screen for TRb-SRC2 inhibitors: fluorescence interference; 280,000 compounds, 0.29% hits; AID 1479; TRb/SRC2 Texas Red total fluorescence interference; Potency, µM (series often up to 106 µM), inactives show at the highest dose fluorescence change, negative = quenching; active = well fitted curve in either direction with a large enough effect; inconclusive = small, poorly fitted or top-dose-only effect
#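 Flags fluorescent or light-absorbing compounds by total fluorescence, S + 2P, at 555 nm excitation and 632 nm emission. Mixture: 20 nM Texas Red SRC2 peptide, 0.6 uM human TRb LBD, 1 uM T3, 5% DMSO; compound exposure 5 h at ambient temperature.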
# TRb-SRC2 inh: TRbeta-SRC2 interaction inhibition; P10828; 280,000 compounds, 0.065% hits; AID 1469; TRbeta-SRC2 peptide binding, fluorescence polarization; receptor liganded with 1 µM T3; Potency, µM (doses to about 106 µM), inactives show at the highest dose activity change, negative = inhibition, most hits filed as inhibitors;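 also: plate controls were bound peptide for no effect and peptide without receptor for full effect; nearly all actives have a fitted effect of over 50% in size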
# Target sequence (P10828 whole entry, looked up): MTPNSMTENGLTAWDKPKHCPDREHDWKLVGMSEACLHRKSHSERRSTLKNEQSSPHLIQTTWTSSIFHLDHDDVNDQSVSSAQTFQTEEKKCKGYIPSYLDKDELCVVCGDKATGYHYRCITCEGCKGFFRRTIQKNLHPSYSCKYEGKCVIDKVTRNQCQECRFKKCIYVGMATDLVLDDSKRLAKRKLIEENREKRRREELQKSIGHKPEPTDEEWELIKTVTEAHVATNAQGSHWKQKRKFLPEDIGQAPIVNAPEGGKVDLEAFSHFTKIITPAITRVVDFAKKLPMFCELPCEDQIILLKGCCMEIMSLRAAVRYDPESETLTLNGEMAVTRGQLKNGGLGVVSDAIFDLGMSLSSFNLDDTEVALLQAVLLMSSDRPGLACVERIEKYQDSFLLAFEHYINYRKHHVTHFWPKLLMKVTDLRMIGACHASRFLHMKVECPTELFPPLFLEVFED
#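 Human TRb ligand-binding domain (0.6 uM) is mixed with 20 nM Texas Red SRC2 peptide and 1 uM T3; after compound addition and 5 hr at ambient temperature, polarization is measured and normalized to unbound and bound controls.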
# Tau fibril ThT: tau fibrillization inhibition (ThT binding); P10636; recombinant tau K18 P301L (four-repeat tau fragment), heparin-induced fibrillization, ThT fluorescence; Potency, µM (titrated, usually from 57.4 µM), without a hit: at the top dose activity, negative = inhibition, actives largely listed as inhibitors; 270,000 compounds, 2.1% hits; AID 1460; also: nearly all actives have a fitted effect of over 55% in size
# Target sequence (P10636 561-689 P618L limits assumed): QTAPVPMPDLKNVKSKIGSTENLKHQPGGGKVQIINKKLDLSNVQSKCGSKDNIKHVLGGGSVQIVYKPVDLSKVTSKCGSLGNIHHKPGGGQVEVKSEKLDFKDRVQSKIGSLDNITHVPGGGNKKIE
#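 Aggregation was driven by heparin (20 uM final) acting on recombinant tau […] bearing P301L in 100 mM sodium acetate pH 7; fibrils were detected with Thioflavin T.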
# Tau fibril FP: tau fibrillization inhibition (FP); K18 P301L tau heparin fibrillization, Alexa594 FP, 6 h; Potency, µM (titrated, usually from 57.7 µM), for inactives: at the top dose activity, negative = inhibition, hits mostly inhibitors; 280,000 compounds, 0.39% hits; AID 1468; also: nearly all actives have a fitted effect of over 55% in size
#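 K18 P301L tau (15 uM unlabeled/0.24 uM Alexa 594-labeled, final) + compound + heparin 20 uM final; 100 mM NaOAc pH 7; 6 hr 37 C; ThT 30 uM final added, 1 hr RT; FP ex 555/em 632 nm.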
# * = called active by the depositor; u = inconclusive; x = not tested or not shown; [ ] = another dose, or the depositor's remark. Shown are actives, neighbours in structure and some others; about 3% of the full set was active somewhere. Unless noted, calls follow the shape of the dose curve; as a rule, active = well fitted curve in the direction sought with a large enough effect; inconclusive = small, poorly fitted or top-dose-only effect, or another doubt; inactive = no such curve, though single readings can be large; an effect the other way counts as inactive or inconclusive. Unless noted, % is scaled to controls: 0 for no effect and ±100 for the full control effect; potency is read from the fitted curve at half-maximal effect.
SMILES,Tau fluor cs,TexasRed fluor,TRb-SRC2 inh,Tau fibril ThT,Tau fibril FP
Cc1ccc(N=C2NC(=O)CS2)cc1,8%,-2%,-1%,-4%,10%
Oc1ccc(/C=N/NC(=S)Nc2cccnc2)c(O)c1O,11µM*[quencher],u,-4%,1.6µM*,2µM*
O=C(Nc1ccc(CN2CCOCC2)cc1)c1cc2ccccc2o1,-13%,-4%,0%,-10%,-2%
COc1ccc(-c2nsc(SCC(=O)Nc3ccc4c(c3)OCO4)n2)cc1,5%,-1%,-11%,6%,-8%
C=C(C)CSCc1nc2ccccc2[nH]1,4%,-3%,0%,1%,1%
COC(=O)CSCc1nc2ccccc2[nH]c1=O,-15%,-2%,2%,32µM*,u
Cc1cc2ccccn2c1C(=S)NC(=O)c1ccccc1,-19%,0%,3%,16µM*,2%
O=C1CC(SC(=Nc2ccccc2)Nc2ccccc2)C(=O)N1c1ccc(Cl)c(Cl)c1 (stereo unspecified),u,0%,-3%,11%,7.9µM*
COc1ccc(N/C=C/C(=O)c2ccc3c(c2)OCO3)cc1OC,u,-1%,1%,5µM*,-5%
CCCCn1c(=N)c(S(=O)(=O)c2ccc(Cl)cc2)cc2c(=O)n3cccc(C)c3nc21,-15%,-2%,5%,-5%,-1%
C/C(=C\C(=S)Nc1ccccc1)Nc1cccc2ccccc12,-21%,0%,1%,u,-9%
O=C(COc1ccc(Cl)cc1)Nc1nnc(S(=O)(=O)N2CCCCCC2)s1,-20%,u,5%,u,10%
Cc1ccccc1Nc1c(-c2ccccc2O)nc2sccn12,13µM*[quencher],5%,-4%,-13%,u
CCc1ccccc1Nc1nn2c(=O)c3ccc(C(=O)NCc4cccs4)cc3nc2s1,-5%,-12%,21%,15%,-7%
Cc1ccc(S(=O)(=O)/C(C#N)=C/c2c[nH]c3ccccc23)cc1,10µM*[quencher],1%,3%,u,13µM*
CCOC(=O)c1ccc(NC(=O)CSc2nccn2Cc2ccc(OC)cc2)cc1,-21%,-3%,-1%,-12%,4%
COc1ccc(N(C(=O)c2ccc(OC)c(OC)c2)S(=O)(=O)c2ccc(Cl)cc2)cc1,u,u,-2%,u,0%
Cc1ccc(S(=O)(=O)Nc2ccc(N3CCOCC3)nc2)cc1,-11%,1%,3%,-4%,10%
Cc1ccccc1C(=O)Nc1ccc2nc(SCC(=O)N3CCc4ccccc43)sc2c1,-12%,4%,6%,u,u
CCc1cc(SC#N)ccc1N,-18%,-1%,-2%,13µM*,u
Cc1ccc(NC(=O)N2CCc3cc(S(=O)(=O)N4CCC(C)CC4)ccc32)cc1F,-11%,28µM*[quencher],-17%,12%,u
Cc1ccc(/C=C/C(=O)c2c(C)cc(C)[nH]c2=O)cc1,-2%,-3%,-2%,-11%,5%
CN(C)c1ccc(/C=C/C=C2/SC(=S)N(c3ccccc3)C2=O)cc1,0.71µM*[fluorescent],3.2µM*[fluorescent],u,2.5µM*,-6%
C=CCN1C(=O)/C(=c2\sc3nc(=O)c(Cc4ccccc4)nn3c2=O)c2ccccc21,-23%,-6%,1%,18µM*,u
Cc1cc(C)c(NC(=O)CCCn2c(C)c3cnn(-c4ccccc4)c(=O)c3c2C)c(C)c1,-4%,-3%,0%,-18%,7%
SMILES,Tau fluor cs,TexasRed fluor,TRb-SRC2 inh,Tau fibril ThT,Tau fibril FP
CSc1nnc(C)c(/C=C/Nc2ccc(C)cc2)n1,-23%,-5%,4%,5µM*,2%
COc1ccc(NC(=O)Cn2c(=O)n(Cc3nc(-c4ccccc4)no3)c(=O)c3ccccc32)cc1Cl,-6%,-3%,3%,u,u
COc1cc(-c2nc(SCC(=O)Nc3ccc(C)cc3)c(-c3ccc(F)cc3)[nH]2)cc(OC)c1OC,4.5µM*[quencher],-3%,1%,-17%,1%
Cc1ccc(/C=C/C(=O)c2ccc(N3CCOCC3)cc2)s1,u,-15%,-2%,7.1µM*,-1%
O=C(NC(=S)Nc1ccc(N2CCCCC2)cc1)c1cccs1,16µM*[quencher],-2%,-2%,13µM*,u
COc1ccc(NC(=O)/C(C#N)=C\c2ccc(OCc3ccc(C(=O)O)cc3)c(OC)c2)cc1,-21%,2%,7%,4µM*,-16%
COc1ccc(N2CCN(C(=O)c3cc4c(=O)n(Cc5cccs5)ccc4nc3C)CC2)cc1,-11%,-21%,5%,-15%,8%
Oc1c(C(c2ccccc2Cl)N2CCC(O)CC2)sc2nc(-c3ccco3)nn12 (stereo unspecified),-5%,-1%,1%,-6%,-9%
COC1=C(Nc2ccc(OC)cc2)C(=O)c2ccccc2C1=O,u,-13%,-25%,11µM*,u
CCN(CC)CC(=O)Nc1ccc2c(c1)Nc1ccccc1CC2,16µM*[quencher],-2%,-20%,u,4%
O=S(=O)(Nc1cc(F)ccc1F)c1ccc2[nH]c3c(c2c1)CCCC3,11µM*[quencher],3%,2%,-4%,11%
CS(=O)(=O)n1nc(-c2ccc(Cl)cc2)nc1N,-15%,-6%,-6%,-13%,-11%
CCN(CC)CCNC(=O)c1ccc(-c2nc(CS(=O)(=O)c3ccc(C)cc3)c(C)o2)cc1,-4%,-1%,-4%,9%,u
COC(=O)c1cccc(C)c1S(=O)(=O)NC(=O)Nc1nc(OCC(F)(F)F)nc(N(C)C)n1,x,-1%[201 µM],-3%[201 µM],x,x
CCOC(=O)CCCNC(=O)N1CCc2nc(-c3ccc(OC)cc3C)c3c(c2C1)CO[C@@H](c1ccccc1)C3,-4%[11.6 µM],-3%[11.2 µM],2%[11.2 µM],-2%[11.5 µM],4%[11.6 µM]
CC(C)CSC1=NSC2=NC(=O)/C(=C\c3cccs3)C(=N)N12,-2%,4%,-10%,0%,-3%
CCOC(=O)C1(C)/C(=N/Nc2ccc(Cl)cc2)C(=O)C(=O)N1c1ccccc1 (stereo unspecified),-27%,-1%,-5%,14µM*,u
COc1ccc(-n2nc3cc(C)c(N)c(Br)c3n2)cc1,u,-28%,u,14µM*,u
N[C@@]1(C(=O)O)CN[C@@H](C(=O)O)C1,-2%,-2%,-1%,7%,-6%
CC1(C)[C@@H]([C@@H](Br)C(Br)(Br)Br)[C@H]1C(=O)O[C@H](C#N)c1cccc(Oc2ccccc2)c1,x,2%[201 µM],3%[201 µM],x,x
